# Bioassay records: PubChem BioAssay, National Center for Advancing Translational Sciences (NCATS)
# Hits are enriched below; roughly 3.7% of the tested compounds scored in any of these assays.
# Tau fluor counter = counter-screen for tau fibril formation inhibitors | tau K18 P301L Alexa594 fluorescence, heparin fibrillization | Potency, µM (series often up to 57.7 µM), for the others: at the highest dose activity change, negative = decrease | 280,000 compounds, 0.93% hits; also: % is scaled to controls: 0 for no effect and ±100 for the full control effect; nearly all actives have a fitted effect of over 55% in size
#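 Human K18 P301L tau (15 uM unlabeled plus 0.24 uM Alexa 594-labeled, final) in 100 mM sodium acetate pH 7 was mixed with compound and 20 uM heparin and incubated 6 hr at 37 C.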
# Tau fibril ThT = tau fibrillization inhibition (ThT binding). P10636. recombinant tau K18 P301L (four-repeat tau fragment), heparin-induced fibrillization, ThT fluorescence. Potency, µM (highest dose often 57.4 µM), without a hit: top-dose activity, negative = inhibition, hits mostly inhibitors. 270,000 compounds, 2.1% hits. AID 1460; also: % is scaled to controls: 0 for no effect and ±100 for the full control effect; nearly all actives have a fitted effect of over 55% in size
# Target sequence (P10636 561-689 P618L limits assumed): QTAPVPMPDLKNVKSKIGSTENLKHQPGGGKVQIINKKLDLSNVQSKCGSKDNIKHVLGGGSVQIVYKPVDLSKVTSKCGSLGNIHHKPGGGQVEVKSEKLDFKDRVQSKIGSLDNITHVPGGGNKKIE
#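 Aggregation was driven by heparin (20 uM final) acting on recombinant tau […] bearing P301L in 100 mM sodium acetate pH 7; fibrils were detected with Thioflavin T.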
# HttQ103 aggreg = reduces HttQ103-GFP aggregates in PC12 cells; PC12 HttQ103-GFP aggregates, Acumen cytometry, 40 h; Potency, µM (titrated, usually from 46.1 µM), for the others: at the highest dose activity change, negative = inhibition, most hits filed as inhibitors; 220,000 compounds, 1.1% hits; AID 1688; also: % is scaled to controls: 0 for no effect and ±100 for the full control effect; nearly all actives have a fitted effect of over 60% in size
#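 Read-out: GFP aggregate count by laser scanning cytometer (488 nm excitation, 500-530 nm emission, 1–25 µm objects >6 SD above background). Cells: PC12, inducible HTTex1-Q103-GFP, 100 nM tebufenozide; compounds titrated.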
# Tau FP inhib = inhibitors of human tau fibril formation. K18 P301L tau heparin fibrillization, Alexa594 FP, 6 h. 280,000 compounds, 0.39% hits. Potency, µM (series often up to 57.7 µM), for the others: at the top dose activity, negative = inhibition, hits mostly inhibitors; also: % is scaled to controls: 0 for no effect and ±100 for the full control effect; nearly all actives have a fitted effect of over 55% in size
#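 Compound effects on tau fibrillization are measured by Alexa 594 fluorescence polarization (ex 555, em 632 nm). K18 P301L tau is used at 15 uM with 0.24 uM labeled tracer, and 20 uM heparin induces aggregation over 6 hr at 37 C.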
# HTT ATP protect = cytoprotection in Huntington HTT-Q103 PC12 cell model; PC12 HTT-Q103 induced, cytoprotection, ATP luminescence, 40 h; Potency, µM (doses to about 56.4 µM), for the others: cytoprotection (ATP increase), actives largely listed as activators; 230,000 compounds, 0.14% hits; also: % of control where 0% means no effect; nearly all actives have a fitted effect of over 45% in size
#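 Compounds were screened for protection of PC12 cells against cell death after tebufenozide induction (100 nM final) of mutant Huntingtin exon 1 (Q103) fused to GFP.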
# An asterisk follows results filed as active; ? = inconclusive; . = no result shown; [ ] = dose if it differs, or a comment. Calls follow the shape of the dose curve; as a rule, active = well fitted curve in the direction sought with a large enough effect; inconclusive = small, poorly fitted or top-dose-only effect, or another doubt; inactive = no such curve, though single readings can be large; an effect the other way counts as inactive or inconclusive. Potency is read from the fitted curve at half-maximal effect.
SMILES,Tau fluor counter,Tau fibril ThT,HttQ103 aggreg,Tau FP inhib,HTT ATP protect
COc1ccc(C(=O)/C(Br)=C/C(=O)O)cc1,.,.,17.7%,.,?
Cc1cccc(-n2ncc3c(NCc4cccs4)ncnc32)c1,?,-12.0%,11.2µM*,?,-28.6%
Nc1c(Cl)cc(Cl)cc1Cl,.,.,.,.,-8.9%
Cc1ccc2c(c1)[nH]c1c(N3CCN(Cc4ccccc4)CC3)ncnc12,?,-17.0%,7.08µM*,?,-84.6%[0.074 µM]
CC1=NN(c2ccccc2)C(=O)/C1=C\c1cc(C)n(-c2ccccc2)c1C,-26.4%,7.94µM*,-5.1%,-4.1%,-9.2%[10 µM]
NC(N)=N[C@H](CCC(=O)O)C(=O)O,.,.,.,.,4.3%[1.9 µM]
O=[N+]([O-])c1ccc(N/N=C/c2ccccc2)c(F)c1,?,7.08µM*,3.0%,15.4%,-1.8%[10 µM]
COc1ccccc1OCC(=O)N/N=C/C=C/c1ccc([N+](=O)[O-])o1,-20.6%,14.1µM*,?,-4.4%,15.3%[10 µM]
CCC(=O)C1=C(c2ccc(F)cc2)N(C(=O)CC)n2cnnc2S1,-27.9%,10µM*,.,?,.
Sc1oc(-c2ccccc2)cc1C=Nc1ccccc1,17.8µM*[quencher],8.91µM*,5.2%[9.22 µM],5.2%,-9.6%
CC(=O)C1=C(c2ccc(Cl)c(Cl)c2)N(C(C)=O)n2cnnc2S1,?,4.47µM*,.,?,.
COc1ccc(CC(=O)Nc2ccc3nc(Nc4ccc(OC)cc4)cc(C)c3c2)cc1,3.55µM*[quencher],?,.,2.2%,.
Fc1ccc(NC(=S)NNc2ncc(C(F)(F)F)cc2Cl)c(F)c1,-8.6%,-13.3%,7.94µM*,2.3%,-95.8%
CCc1ccc(C(c2ccccc2)c2c[nH]c3ccc(C)cc23)s1 (stereo unspecified),10µM*[quencher],12.6µM*,.,?,.
CCCCN(CC)CCCNC(=S)Nc1ccc2nc(N3CCN(CC)CC3)cc(C)c2c1,-8.9%,-8.5%,?,9.5%,-33.2%
C=CCn1c(O)c(CN2CCN(Cc3ccccc3)CC2)c(C)c(C#N)c1=O,-23.4%,15.8µM*,-4.5%,?,-10.5%[10 µM]
C=C(C)C(=O)OCC(C)O (stereo unspecified),.,.,.,.,-4.5%
COc1cccc(-c2cc(=O)c3ccccc3o2)c1N,?,15.8µM*,.,0.5%,-161.1%
Cc1ccc(NC2=C(NC(=O)c3ccccc3)C(=O)c3ccccc3C2=O)cc1Cl,?,15.8µM*,?,?,-6.9%[10 µM]
O=C(Cc1cc(=O)[nH][nH]1)N/N=C/C(Cl)=C/c1ccccc1,?,2.82µM*,7.0%,?,13.4%
CC(=O)N1CCN(c2nc(-c3ccco3)c3c(c2C#N)CC(C)(C)SC3)CC1,-8.5%,?,12.6µM*,-8.5%,-52.4%
CC1=CN2C(=N)/C(=C/c3ccc(C)o3)C(=O)N=C2S1,-11.1%,?,0.7%,2.4%,-2.8%[1.9 µM]
CN(C)c1ccc(/C=N/NC(=O)c2ccc(NC(=O)c3ccccc3)cc2)cc1,?,1.58µM*,11.0%[9.22 µM],3.4%,-6.1%[10 µM]
O=C1CCc2ccccc2N1,1.8%,3.2%,13.5%[9.22 µM],2.9%,8.0%[10 µM]
CN(C(=O)c1ccccc1C(=O)O)C1CC(C)(C)NC(C)(C)C1,.,.,.,.,18.1%
SMILES,Tau fluor counter,Tau fibril ThT,HttQ103 aggreg,Tau FP inhib,HTT ATP protect
Cc1ccc2nc(SCC(=O)Nc3ccc4c(c3)OCCO4)[nH]c2c1,?,?,5.1%[9.22 µM],-5.0%,3.2%
Cc1ccc2cc(/C=C(\C#N)C(N)=O)c(N3CCCCC3)nc2c1,-10.8%,?,-16.9%,6.8%,-3.6%[10 µM]
O=C(/C=C/c1ccco1)Nc1ccc(N2CCCC2)cc1,-20.9%,2.24µM*,25.3%,9.3%,-0.2%[10 µM]
COC(=O)[C@@H]1C[C@H]1[C@@H](NC(=O)Oc1ccc(F)cc1)c1ccccc1,-15.3%,?,.,2.6%,12.0%
CSc1nc2ccccc2n1Cc1c(Cl)cccc1Cl,-18.3%,?,11.2µM*,-4.1%,-29.2%
CCc1ccc2oc(-c3cccc(NC(=O)c4ccc(N5CCC(C)CC5)c([N+](=O)[O-])c4)c3)nc2c1,-17.9%,?,.,-22.0%,.
Cn1ccnc1C(=O)c1ccc(NN)c([N+](=O)[O-])c1,?,22.4µM*,?,-2.5%,.
Cc1nn(Cc2ccc(Cl)cc2Cl)c(C)c1NC(=O)c1sc2ccccc2c1Cl,-6.0%,-14.8%,-10.3%,1.4%,-17.8%
Cc1ccc(S(=O)(=O)Nc2ccc3c(c2)c(C(=O)OC(C)C)c(C)n3S(=O)(=O)c2ccc(C)cc2)cc1,?,-5.7%,.,?,.
Cc1ccc(-n2nc3c([n+]2[O-])CCc2c-3no[n+]2[O-])cc1,-5.1%,-10.0%,12.6µM*,2.7%,?
O=C(O)C[C@H](S)C(=O)O,.,.,.,.,3.1%[10 µM]
Cc1ccc(O)c(C(=O)c2cnn(C(=O)Cc3csc(C)n3)c2)c1,-7.5%,?,22.4µM*,-5.3%,16.6%[10 µM]
O=C1c2sc3nc4ccccc4n3c2C(=O)N1c1ccccc1Cl,-29.2%,28.2µM*,-9.8%,?,-15.9%
CCOc1ccc(/C=N/NC(=O)C(C)N(c2ccc(OC)cc2)S(C)(=O)=O)cc1OCC (stereo unspecified),-15.5%,-8.6%,-14.1%,-3.7%,-9.1%
O=C(C1CCCN(S(=O)(=O)c2cccc3nonc23)C1)N1CCC(Cc2ccccc2)CC1 (stereo unspecified),-26.4%,-10.8%,35.5µM*,4.4%,-38.9%
Nc1cccc2c1C(=O)N(C(=O)/C=C/c1ccc(F)cc1)C2=O,-14.5%,25.1µM*,14.9%,?,-83.8%
COc1cccc(NC(=S)NNC(=O)c2ccccc2OC(F)F)c1,-11.3%,?,?,7.1%,17.8%
CCC(=O)Nc1ccc(C(=O)N/N=C/c2c(C)[nH]c3ccccc23)cc1,?,11.2µM*,7.5%,?,-44.3%
Cc1ccccc1C(=O)N1CCN(CCc2ccccn2)CC1,-1.5%,-3.0%,.,-2.6%,.
CN1CCN(S(=O)(=O)c2ccc(Sc3nnnn3-c3ccccc3)c([N+](=O)[O-])c2)CC1,?,?,11.2µM*,1.8%,8.0%[10 µM]
S=C(NC1CCCCC1)N1CCc2ccccc2C1,-8.3%,-11.1%,7.08µM*,4.3%,.
COc1ccc(S(=O)(=O)/N=C2/NC(=O)/C(=C\c3ccco3)S2)cc1,-0.6%,1.2%,-16.0%,9.8%,-3.6%[10 µM]
NC(=O)Cc1nc(-c2ccc(F)cc2)cs1,-6.0%,-2.8%,7.8%[9.22 µM],2.1%,7.6%[10 µM]
O=c1c(O)c(-c2ccc(O)c(O)c2)oc2c(OC[C@H]3O[C@@H](O)[C@@H](O)[C@H](O)[C@@H]3O)c(O)cc(O)c12,.,.,.,.,-0.4%
O=c1c(O)c(-c2ccc(O)cc2O)oc2cc(O)cc(O)c12,28.2µM*[quencher],12.6µM*,-28.2%,?,?
N#C/C(=C\c1ccc(N2CCOCC2)c([N+](=O)[O-])c1)c1nc2ccccc2[nH]1,22.4µM*[quencher],5.01µM*,?,-7.2%,30.3%[10 µM]
Cc1nn(-c2ccccc2)c(-n2cccc2)c1C(=O)NCCc1ccc(Cl)cc1,-6.3%,-17.4%,.,10.9%,.
